The results in this text go back to PubChem BioAssay (NCI).

Assay [1] can be described thus: NCI Yeast Anticancer Drug Screen. Data for the rad50 strain (AID 155).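 Also: 0% = growth of vehicle-only cultures of the same strain.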 The settings on record: S. cerevisiae rad50 strain growth inhibition, hits give high values. The method, boiled down: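 Relative growth inhibition (compound vs vehicle) was measured in yeast with a defined repair-gene alteration.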
A short description of assay [2]: NCI Yeast Anticancer Drug Screen. Data for the mec2-1 strain (AID 157). The settings on record: S. cerevisiae mec2-1 strain, hits give high values. In outline:
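Using mec2-1 yeast: add compound, measure growth, express inhibition versus vehicle-treated cultures.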

Assay [3] can be described thus: NCI Yeast Anticancer Drug Screen. Data for the sgs1 mgt1 strain (AID 161).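 Also: 0% = growth of cultures given vehicle only.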 Particulars: S. cerevisiae sgs1 mgt1 strain, hits give high values. The method, boiled down: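 This yeast growth screen uses a strain with defined DNA-repair lesions; compound-treated growth is compared with vehicle-treated growth.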
Assay [4] is described as follows: NCI Yeast Anticancer Drug Screen. Data for the cln2 rad14 strain (AID 165).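 Also: 0% = growth equal to vehicle treated cultures.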 The settings on record: S. cerevisiae cln2 rad14 strain, hits give high values. In outline:
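Yeast strain cln2 rad14, bearing defects in cell cycle control and DNA repair, serves as the test system; values reflect growth inhibition compared with vehicle.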

Assay [5] in a line: NCI Yeast Anticancer Drug Screen. Data for the bub3 strain (AID 167). Particulars: S. cerevisiae bub3 mutant strain, hits give high values. The method, boiled down:
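Screening used yeast with an engineered genetic alteration affecting cell cycle control. Compound-exposed cultures were compared with vehicle cultures, and reduced growth was taken as inhibition.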

A short description of assay [6]: NCI Yeast Anticancer Drug Screen. Data for the mlh1 rad18 strain (AID 175). The settings on record: S. cerevisiae mlh1 rad18 strain growth inhibition, hits give high values. The method, boiled down:
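Steps: expose repair-defective yeast to compound; measure growth; express inhibition against vehicle-treated controls.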

The mark [7] stands for this setting: at 5.0 µM (retest, dose inferred, filed as 0.5).
Where [8] appears, read: at 50.0 µM (retest, dose inferred, filed as 5.0).

About 79,000 compounds went through this panel and 15% of them were active in at least one assay; those are over-represented in the sample as a whole. Values without a mark were called inactive. Activity calls are given as the source filed them. Rule as the data show it: active = growth inhibition above about 70%; inactive = the rest.

With `CN(C)c1ccc(/C=C/c2nccc3ccccc23)cc1`, the growth inhibition is -9% in assay [1] (setting [7]); 96% (active) in assay [1] (setting [8]); 91% (active) in assay [1] (at 50.0 µM); 8% in assay [2] (setting [7]); 96% (active) in assay [2] (setting [8]); 91.9% (active) in assay [2] (at 50.0 µM). For the same compound, the growth inhibition was 3% in assay [3] (setting [7]); 97% (active) in assay [3] (setting [8]); 94.7% (active) in assay [3] (at 50.0 µM); -8% in assay [4] (setting [7]); 96% (active) in assay [4] (setting [8]); 75.5% (active) in assay [4] (at 50.0 µM). Besides, the growth inhibition in assay [5] (setting [7]) is 4%; in assay [5] (setting [8]), 97% (active); in assay [5] (at 50.0 µM), 93.7% (active); in assay [6] (setting [7]), 10%; in assay [6] (setting [8]), 95% (active); in assay [6] (at 50.0 µM), 91% (active).

On to `N=C1C(=N)c2ccccc2-c2ccccc21`, for which the growth inhibition was 9% in assay [1] (setting [7]); 99% (active) in assay [1] (setting [8]); 88.8% (active) in assay [1] (at 50.0 µM); 25% in assay [2] (setting [7]); 100% (active) in assay [2] (setting [8]); 91.2% (active) in assay [2] (at 50.0 µM). In addition, the growth inhibition in assay [3] (setting [7]) is 17%; in assay [3] (setting [8]), 38%; in assay [3] (at 50.0 µM), 91.9% (active); in assay [4] (setting [7]), 18%; in assay [4] (setting [8]), 87% (active); in assay [4] (at 50.0 µM), 91.7% (active). Moreover, the growth inhibition in assay [5] (setting [7]) is 11%; in assay [5] (setting [8]), 99% (active); in assay [5] (at 50.0 µM), 89.6% (active); in assay [6] (setting [7]) it was 19%; in assay [6] (setting [8]), 99% (active); in assay [6] (at 50.0 µM) it was 89.2% (active).

With `N#Cc1c2ccccc2nc2ccccc12`, the growth inhibition was 37% in assay [1] (setting [7]); 45% in assay [1] (setting [8]); 85.9% (active) in assay [1] (at 50.0 µM); 21% in assay [2] (setting [7]); 19% in assay [2] (setting [8]); 16.9% in assay [2] (at 50.0 µM). Also, the growth inhibition in assay [3] (setting [7]) is -1%; in assay [3] (setting [8]) it was 37%; in assay [3] (at 50.0 µM), 30.1%; in assay [4] (setting [7]), 2%; in assay [4] (setting [8]), 3%; in assay [4] (at 50.0 µM), 19.6%. Further, the growth inhibition in assay [5] (setting [7]) is 5%; in assay [5] (setting [8]) it was 12%; in assay [5] (at 50.0 µM), 28.4%; in assay [6] (setting [7]) it was 1%; in assay [6] (setting [8]), 17%; in assay [6] (at 50.0 µM), 74.2% (active).

Turning to `CCCCCC[C@@H](O)C/C=C\CCCCCCCC(=O)OCCOC`, the growth inhibition is -4% in assay [1] (setting [7]); 2% in assay [1] (setting [8]); 24.9% in assay [1] (at 50.0 µM); -3% in assay [2] (setting [7]); 26% in assay [2] (setting [8]); 5.4% in assay [2] (at 50.0 µM). In addition, the growth inhibition in assay [3] (setting [7]) was -6%; in assay [3] (setting [8]) it was 24%; in assay [3] (at 50.0 µM), 4.2%; in assay [4] (setting [7]), 2%; in assay [4] (setting [8]), -4%; in assay [4] (at 50.0 µM), 77.2% (active). The growth inhibition was -5% in assay [5] (setting [7]); 86% (active) in assay [5] (setting [8]); 12.6% in assay [5] (at 50.0 µM); 0% in assay [6] (setting [7]); 13% in assay [6] (setting [8]); 34.1% in assay [6] (at 50.0 µM).

`CCc1cnc2ccccc2c1/C=C/c1ccc(N(C)C)cc1`: the growth inhibition in assay [1] (setting [7]) was -13%; in assay [1] (setting [8]) it was 96% (active); in assay [1] (at 50.0 µM) it was 98.4% (active); in assay [2] (setting [7]) it was 9%; in assay [2] (setting [8]), 96% (active); in assay [2] (at 50.0 µM), 97.3% (active). Also, the growth inhibition in assay [3] (setting [7]) was 4%; in assay [3] (setting [8]), 96% (active); in assay [3] (at 50.0 µM), 92.3% (active); in assay [4] (setting [7]), -36%; in assay [4] (setting [8]), 94% (active); in assay [4] (at 50.0 µM) it was 93.1% (active). In addition, the growth inhibition in assay [5] (setting [7]) is 21%; in assay [5] (setting [8]), 97% (active); in assay [5] (at 50.0 µM) it was 96.8% (active); in assay [6] (setting [7]), -8%; in assay [6] (setting [8]) it was 94% (active); in assay [6] (at 50.0 µM) it was 94.7% (active).

With `O=[N+]([O-])c1ccc(Oc2ccccc2Cl)c([N+](=O)[O-])c1`, the growth inhibition in assay [1] (setting [7]) was 13%; in assay [1] (setting [8]) it was 96% (active); in assay [1] (at 50.0 µM), 4.1%; in assay [2] (setting [7]), -25%; in assay [2] (setting [8]), 95% (active); in assay [2] (at 50.0 µM), 38.1%. The growth inhibition in assay [3] (setting [7]) was 27%; in assay [3] (setting [8]) it was 97% (active); in assay [3] (at 50.0 µM) it was 63.1%; in assay [4] (setting [7]), 3%; in assay [4] (setting [8]), 86% (active); in assay [4] (at 50.0 µM) it was 17.9%. The growth inhibition is 7% in assay [5] (setting [7]); 97% (active) in assay [5] (setting [8]); 44.7% in assay [5] (at 50.0 µM); 29% in assay [6] (setting [7]); 97% (active) in assay [6] (setting [8]); 72.7% (active) in assay [6] (at 50.0 µM).

Turning to `COC(=O)Nc1nc2ccc(C3(c4ccc(F)cc4)OCCO3)cc2[nH]1`, the growth inhibition in assay [1] (setting [7]) is 25%; in assay [1] (setting [8]), 51%; in assay [1] (at 50.0 µM) it was -6.5%; in assay [2] (setting [7]), 9%; in assay [2] (setting [8]), 67%; in assay [2] (at 50.0 µM), 35%. The growth inhibition was 20% in assay [3] (setting [7]); 55% in assay [3] (setting [8]); 79% (active) in assay [3] (at 50.0 µM); 11% in assay [4] (setting [7]); 36% in assay [4] (setting [8]); 56.2% in assay [4] (at 50.0 µM). The growth inhibition is 22% in assay [5] (setting [7]); 72% (active) in assay [5] (setting [8]); 84.1% (active) in assay [5] (at 50.0 µM); 18% in assay [6] (setting [7]); 76% (active) in assay [6] (setting [8]); 80% (active) in assay [6] (at 50.0 µM).

For `Cc1ccc(/C=C2\CNC/C(=C\c3ccc(C)cc3)C2=O)cc1`, the growth inhibition in assay [1] (setting [7]) is 68%; in assay [1] (setting [8]) it was 96% (active); in assay [1] (at 50.0 µM), 86% (active); in assay [2] (setting [7]), 54%; in assay [2] (setting [8]) it was 98% (active); in assay [2] (at 50.0 µM), 86.4% (active). Moreover, the growth inhibition is 76% (active) in assay [3] (setting [7]); 98% (active) in assay [3] (setting [8]); 90.5% (active) in assay [3] (at 50.0 µM); 55% in assay [4] (setting [7]); 91% (active) in assay [4] (setting [8]); 77.2% (active) in assay [4] (at 50.0 µM). The growth inhibition in assay [5] (setting [7]) is 75% (active); in assay [5] (setting [8]), 97% (active); in assay [5] (at 50.0 µM), 87.2% (active); in assay [6] (setting [7]) it was 78% (active); in assay [6] (setting [8]), 97% (active); in assay [6] (at 50.0 µM), 83.8% (active).

Consider `Cc1cc(C(N)=O)cc(C)c1C(=O)OCCCl`, for which the growth inhibition in assay [1] (setting [7]) is -4%; in assay [1] (setting [8]) it was -1%; in assay [1] (at 50.0 µM), 31.7%; in assay [2] (setting [7]), -5%; in assay [2] (setting [8]) it was -2%; in assay [2] (at 50.0 µM) it was 66.4%. For the same compound, the growth inhibition was -4% in assay [3] (setting [7]); -2% in assay [3] (setting [8]); -4.05% in assay [3] (at 50.0 µM); -3% in assay [4] (setting [7]); -8% in assay [4] (setting [8]); -114% in assay [4] (at 50.0 µM). The growth inhibition in assay [5] (setting [7]) is -2%; in assay [5] (setting [8]), -2%; in assay [5] (at 50.0 µM), 51.9%; in assay [6] (setting [7]) it was -57%; in assay [6] (setting [8]), 0%; in assay [6] (at 50.0 µM), 58.1%.

As to `O=C(Nc1ccc(Cl)c(Cl)c1)Nc1ccccc1O`, the growth inhibition was 5% in assay [1] (setting [7]); 50% in assay [1] (setting [8]); 46.2% in assay [1] (at 50.0 µM); 6% in assay [2] (setting [7]); 35% in assay [2] (setting [8]); 39.9% in assay [2] (at 50.0 µM). Further, the growth inhibition is 0% in assay [3] (setting [7]); 31% in assay [3] (setting [8]); 48.8% in assay [3] (at 50.0 µM); 12% in assay [4] (setting [7]); 39% in assay [4] (setting [8]); 53.3% in assay [4] (at 50.0 µM). For the same compound, the growth inhibition in assay [5] (setting [7]) was 46%; in assay [5] (setting [8]), 78% (active); in assay [5] (at 50.0 µM) it was 64%; in assay [6] (setting [7]), 1%; in assay [6] (setting [8]), 54%; in assay [6] (at 50.0 µM), 76.2% (active).
